In PubChem BioAssay AID743269 (The Scripps Research Institute Molecular Screening Center, 2014):
The campaign covered roughly 370,000 compounds. About 2,400 (0.65%) were called active.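 The calls were made as follows: active = inhibition above the screen-wide mean plus 3 SD (cut at about 13% in these data); inactive = the rest.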 The entries come from a sample that favours actives as a whole.

The compounds below were run on HIV-1 integrase (with human LEDGF/p75) (assay: blockers of LEDGF/p75-dependent integrase strand transfer – biochemical, TR-FRET, high throughput, primary screen (AID 743269;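 also: signal is the Cy5 over europium emission ratio at 671 and 618 nm; 0% = plate median of compound wells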)). Conditions: TR-FRET IN-LEDGF/p75 DNA integration, Eu/Cy5; at 3.7 µM; hits give high values.

SMILES	inhibition
CCN(CC)CCOc1ccc2c(c1)C(=NNC(=O)c1ccccn1)c1cc(OCCN(CC)CC)ccc1-2	19.1% (active)
O=C(CC(Cc1ccccc1)C(=O)O)NCCc1ccc2c(c1)OCO2 (stereo not drawn)	-1.84% (inactive)
CCOc1cccc(=O)c2c(C)n(CC3CCCO3)c(C)c12 (stereo not drawn)	19.8% (active)
COc1ccc(NC(=O)C(NC(C)=O)C(=O)NCc2ccccc2Cl)cc1 (stereo not drawn)	41.8% (active)
COC(=O)[C@@]12CCCCC=C1N(CCc1ccc(Cl)cc1)C(=O)[C@H]2CC(=O)NCc1ccc(OC)c(OC)c1	2.21% (inactive)
O=S1(=O)c2ccc(N3CCN(Cc4ccccc4F)CC3)cc2Oc2ccccc2CN1Cc1cn(Cc2ccc(Cl)cc2)nn1	3.58% (inactive)
Nc1[nH]c(/C=C2/CCCCC2n2[nH]c(=O)n(-c3ccccc3)c2=O)c(Cc2ccccc2)[n+]1Cc1ccccc1 (stereo not drawn)	3.55% (inactive)
COc1cc(/C=C/C(=O)n2cnc3ccccc32)cc(OC)c1OC	-2.83% (inactive)
O=C(CSc1nc2ccccc2n1Cc1ccccc1)NNC(=S)Nc1ccccc1	5.2% (inactive)
O=C(NC1CCC1)c1ccc(C#Cc2cccc(F)c2)c[n+]1[O-]	-0.89% (inactive)
CCOC(=O)c1ccc(NC(=O)Cn2cnc3cc(C)c(C)cc32)cc1	-0.18% (inactive)
COc1ccc(-c2cc(-c3nnc(SCC(=O)Nc4cccc5ccccc45)n3N)[nH]n2)cc1	-3.91% (inactive)
CN(C(=O)COC(=O)c1cc(=O)[nH]c2ccccc12)C1CCCCC1	-9.3% (inactive)
Cc1cccc(C(=O)OC(C)CN2CCCC2)c1 (stereo not drawn)	1.96% (inactive)
CCCNC(=O)Nc1ccc2c(c1)C(=O)N(C)[C@H]1CC[C@H](CC(=O)NCC3CCCCC3)O[C@@H]1CO2	-2.65% (inactive)
O=C(c1ccncc1)N1CC[C@H]2[C@H](CCCN2Cc2ccc(F)cc2)C1	1.57% (inactive)
O=C(NCc1cccs1)C1CCCN(S(=O)(=O)c2ccc([N+](=O)[O-])cc2)C1 (stereo not drawn)	4.07% (inactive)
C=CCN(Cc1ccc2c(c1)OCO2)C(C#CC1CC1)C(C)(C)C (stereo not drawn)	0.61% (inactive)
CC(=O)c1ccc(OCC(=O)N(C)C2CCS(=O)(=O)C2)cc1 (stereo not drawn)	1.55% (inactive)
CCOC(=O)[C@]12CCCC=C1N(Cc1ccc(OC)cc1)C(=O)[C@@H]2CC(=O)NCc1cccs1	0.74% (inactive)
CCOC(=O)[C@]12CCCCC/C=C\1N(Cc1ccc(OC)cc1)C(=O)[C@H]2CC(=O)NCCCN1CCCC1=O	-3.19% (inactive)
CCN(CC)CCCC(C)n1c2nc(=O)[nH]c(=O)c-2nc2cc(Cl)ccc21 (stereo not drawn)	19.5% (active)
O=S1(=O)c2c(NCc3ccco3)cccc2Oc2ccccc2CN1Cc1cn(Cc2cccc(C(F)(F)F)c2)nn1	-4.08% (inactive)
COC(=O)C[C@@H]1CC[C@H]2[C@@H](COc3ccc(NS(=O)(=O)CC(F)(F)F)cc3C(=O)N2C)O1	-3.99% (inactive)
COc1ccc(-n2c(SCC(=O)Nc3ccccc3-c3ccccc3)nnc2-c2cccnc2)cc1	-1.52% (inactive)
COC(=O)c1cc(S(=O)(=O)N2CCN(c3ccccc3C)CC2)cn1C	-0.95% (inactive)
O=C(CN1CCN(S(=O)(=O)c2cc(Cl)ccc2Cl)CC1)c1ccc(O)c(O)c1	50.6% (active)

SMILES	inhibition
CC(=O)Nc1ccc(C(=O)OCC(=O)Nc2ccc([N+](=O)[O-])cc2C(F)(F)F)cc1	1.78% (inactive)
COc1ccc(CN2C/C(=C/c3ccccc3)N3C(=O)C[C@@H](c4ccccc4)N=C23)c(OC)c1	-1.46% (inactive)
Cc1c(Cl)c([N+](=O)[O-])nn1Cc1ccc(C(=O)N/N=C\c2cc(Cl)ccc2O)o1	-2.68% (inactive)
CCOC(=O)c1[nH]c(C)c(C(=O)OCC(=O)N2c3ccccc3CC2C)c1C (stereo not drawn)	0.57% (inactive)
Cc1cc(=O)[nH]c(SCC(=O)Nc2ccc(F)cc2F)n1	-4.09% (inactive)
COC(=O)c1ccccc1-n1cc(COC(=O)NCCc2ccccc2)nn1	-3.43% (inactive)
O=C(CN1C(=O)c2ccccc2S1(=O)=O)N1CCc2ccccc21	-3.85% (inactive)
CC(=O)Nc1ccc(OC[C@@H](O)CN2CCC(C(O)(c3ccccc3)c3ccccc3)CC2)cc1	-1.09% (inactive)
Cc1ccc(Cn2cc(CN3[C@@H](CC(C)C)COc4ccc(Cl)cc4S3(=O)=O)nn2)cc1	1.01% (inactive)
CC(=O)OCCN1CCCC12CCC(c1ccccc1)CC2 (stereo not drawn)	-3.46% (inactive)
O=C(CSc1nc2ccccc2s1)NN=Cc1ccc(O)cc1O	-3.78% (inactive)
O=C(c1cccc(N2CCCC2=O)c1)N1CCOCC1	-4.51% (inactive)
Cc1cc(C)cc(C(=O)NC(=S)Nc2ccc3[nH]c(=O)[nH]c3c2)c1	3.15% (inactive)
Cc1ccc(C(=O)N2CCCc3ccccc32)c(Cl)c1	38% (active)
CC(=NCc1ccc2c(c1)OCO2)C1=C(O)c2ccccc2C1=O	14.5% (active)
CCCNC(=O)C1(C)CCN1C(=O)Cc1ccc(-c2ccccc2)cc1 (stereo not drawn)	0.51% (inactive)
Cc1cc(NC(=O)COC(=O)/C=C/c2ccc(C)o2)no1	-2.47% (inactive)
O=C(CSc1nnc(COc2ccccc2)n1-c1ccc(Cl)cc1)Nc1ccc2c(c1)OCO2	-1.91% (inactive)
COc1cccc(/C=C2\CC3(OC(C)=O)CCCN2C3)c1 (stereo not drawn)	-3.9% (inactive)
COC(CNC(=O)[C@H](Cc1ccccc1)NC1(C(=O)NC2CCCCC2)CCCCC1)OC	2.51% (inactive)
CC(=O)Nc1ccc(C(=O)Nc2nc(-c3cc(C)n(Cc4ccccc4)c3C)cs2)cc1	17.7% (active)
Cn1ccc(=Nc2ccc(NC(=O)c3ccc(N=c4ccn(C)c5ccc([N+](=O)[O-])cc45)cc3)cc2)cc1	19.9% (active)
Cc1oc2c(c1C(=O)N1CCOCC1)C(=O)c1ccccc1C2=O	18.3% (active)
CCCCCCN1CCS(=O)(=O)N(Cc2ccc(C(F)(F)F)cc2)C(C(=O)OC)C1 (stereo not drawn)	-2.95% (inactive)
COC(=O)[C@]12C[C@H](CC(=O)NCc3cccc4ccccc34)C(=O)N(CCc3ccc(OC)c(OC)c3)C1=C[C@H](C1CCCC1)O[C@@H]2C	3.8% (inactive)
CCC(CO)Nc1cccc2c1S(=O)(=O)N(Cc1cn(Cc3ccccc3C(F)(F)F)nn1)Cc1ccccc1O2 (stereo not drawn)	-2.25% (inactive)
